± gives the standard deviation.
Key:
[1] = tested on: MILI (PIWIL2) piRISC loaded with L1MC piRNA (26 nt); assay: pre-steady-state target cleavage rate (min^-1); guide: L1MC piRNA 5'p-UAACUAAAUACUAUGCAAGCUGUAGG; higher = faster piRNA-guided slicing of the target
Method in brief: (§1)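 Using HEPES–potassium acetate buffer at 33 °C, 1 nM active affinity-purified piRISC with a single synthetic guide was mixed with 0.1 nM transcribed, DNA-blocked target RNA library for 0–8 or 0–960 min, with or without 500 nM GTSF1 partner protein. Uncleaved targets were sequenced and normalised to depth and to weakly complementary targets, and three trials were pooled with k3 capped at 0.0001 min^-1. A burst-and-steady-state fit gave the pre-steady-state cleavage rate.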

[2] = tested on: EfPiwi piRISC loaded with L1MC piRNA (26 nt); assay: pre-steady-state target cleavage rate (min^-1); auxiliary factor: 500 nM Ephydatia muelleri Gtsf1; guide: L1MC piRNA 5'p-UAACUAAAUACUAUGCAAGCUGUAGG; MIWI and MILI are mouse PIWI proteins and EfPiwi is from a freshwater sponge; tags in brackets are library labels; higher = faster piRNA-guided slicing of the target
Method in brief: as §1

[3] = auxiliary factor: 500 nM mouse GTSF1
[4] = auxiliary factor: none (no GTSF1)

Sequence	pre-steady-state target cleavage rate [1, 3]	pre-steady-state target cleavage rate [1, 4]	pre-steady-state target cleavage rate [2]
UCCUGCUACAGCUUCGUUAGUAUUUAGUUA	0.239 ± 0.022	0.00333 ± 0.0027	
UCCUGGAACAGCUUCGAUAGUAUUUAGUAA	0.167 ± 0.019	0.00446 ± 0.0025	
UCCUGGAUGUGCUUGCUAUGUAUUUAGUUA	0.00774 ± 0.0037	0.00498 ± 0.0024	
UCCUGGAACAGCUUGAUAGUAUUUAGUUA	0.11 ± 0.013	0.00612 ± 0.0022	
UCCUGGAUCAGCUUGCUUAGUAUUUUGUUA	0.16 ± 0.015	0.00583 ± 0.0022	
UCCUGGAACUGCUUGCAUAGUAUUAAGUUA	0.173 ± 0.022	0.00346 ± 0.0024	
UCCUGGUACAGCUAGCAUAGUUUUUAGUUA	0.0495 ± 0.011	0.00928 ± 0.0026	
UCCUGGAUCAGCUAGCAUAGUAUUUUGUUA	0.19 ± 0.021	0.00333 ± 0.0023	
UCCUGGAUGUCGAAGCAUAGUAUAUUAGUUA	0.0302 ± 0.0085	0.00411 ± 0.0026	
UCCUGGAUGUGCUUGGAUAGUUUUUAGUUA	0.00761 ± 0.0046	0.00414 ± 0.0024	
UCCUGGAUGUCGAUGCAUAGUGAUUUAGUUA	0.00445 ± 0.0044	0.00429 ± 0.0023	
UCCUGGAUGUCGAACCAAUGUAUUUAGUUA	< 0.0001	< 0.0001	
UCCUGGAACAGCUUGCAUAGUAAUUAGUUA	0.268 ± 0.022	0.00705 ± 0.0022	
UCCUGGAUGAGCUUGCAUAGUAUUAAGUUA	0.194 ± 0.029	0.00479 ± 0.0019	
UCCUGGAUGUGGAAGCAUAGUAUUUAGUUA	0.026 ± 0.0048	0.00344 ± 0.0029	
UCCUGGAUGUCCUUGCAUACUUUUUAGUUA	0.00626 ± 0.004	0.0024 ± 0.0022	
UCCUGGAUGAGGAAGCAUAGUAUUUAGUUA	0.0519 ± 0.012	0.00494 ± 0.0027	
UCCUGGAUGUGCUAGCAUAGAAUUUAGUUA	0.0105 ± 0.0042	0.00267 ± 0.0022	
UCCUGGAUGUCCUAGCAUAGUAUAUAGUUA	0.0912 ± 0.02	0.00315 ± 0.0027	
UCCUGGAUGUGCUUGCUUAGUAUUUAGUAA	0.0779 ± 0.014	0.00576 ± 0.0018	
UCCUGCUACAGCCUUGCAUAGUAUUUAGUUA	0.308 ± 0.025	0.00822 ± 0.0026	
UCCUGGAUGUCCUUGCAUAGUAUUGUAGUUA	0.102 ± 0.023	0.0041 ± 0.003	
UCCUGGAUGAGCAUGCAUACUAUUUAGUUA	0.0556 ± 0.011	0.00656 ± 0.0024	
UCCUGGAUGACCUUGCAUUGUAUUUAGUUA	0.0617 ± 0.0098	0.00446 ± 0.0029	
UCCUGGAACAGCUAGCUUAGUAUUUAGUUA	0.186 ± 0.015	0.0065 ± 0.0023	
UCCUGGAUGUGCUUGCAAAGUAUAUAGUUA	0.0264 ± 0.0072	0.00311 ± 0.0024	
UCCUGGAUGUCCUUGCAUUGUAUUAAGUUA	0.0479 ± 0.012	0.00424 ± 0.0019	

Sequence	pre-steady-state target cleavage rate [1, 3]	pre-steady-state target cleavage rate [1, 4]	pre-steady-state target cleavage rate [2]
UCCUGGAUGUCGAUGCAAAGUAUUUAGUUA	0.00863 ± 0.0026	0.0036 ± 0.0027	
UCCUGGAUGUCCUUGCGUAGUAUUUAGUUA	0.0231 ± 0.0068	0.0122 ± 0.0025	
UCCUGGUACAGCUUGCAUAGUAUUUAGUAUA	0.224 ± 0.031	0.00565 ± 0.0029	
UCCUGGAUGUCGUUGCAGAGUAUUUAGUUA	0.0117 ± 0.0043	0.0038 ± 0.0022	
UCCUGCUACAGCUUGCAUAGUUUUUAGUUA	0.0767 ± 0.014	0.00327 ± 0.0022	0.00538 ± 0.0021
UCCUGGAUGAGCAAGCAUAGUAUUUAGUAA	0.123 ± 0.018	0.00443 ± 0.0027	
UCCUGGUACAGCUUCGAUAGUAUUUAGUAA	0.26 ± 0.046	0.00305 ± 0.0029	
UCCUGGAUGUCCUUGCUUAGUAUUUAGUUA	0.0537 ± 0.0095	0.00574 ± 0.0022	0.00568 ± 0.0037
UCCUGGAUGUCGUUGCUUAGUAUUUAGUAA	0.0495 ± 0.02	0.00388 ± 0.0022	
UCCUGGAUGUGCUUGCAUAGUAAUUAGUUA	0.095 ± 0.013	0.00684 ± 0.0024	0.00847 ± 0.0037
UCCUCCUACAGCUGCAUAGUAUUUAGUUA	0.275 ± 0.018	0.00792 ± 0.0023	
UCCUGGAUGUCGUUGCAUAGUAUUGAGUUA	0.0312 ± 0.011	0.00363 ± 0.0032	
UCCUGCUACAGCUUGCAAUCUAUUUAGUUA	0.0303 ± 0.0068	0.00243 ± 0.0019	
UCCUCGUACAGCUUGCAUACUAUUUAGUUA	0.0786 ± 0.011	0.00274 ± 0.0022	
UCCUGGAUGUCGAUAGCAUAGUAUUUAGUUA	0.0459 ± 0.014	0.00341 ± 0.0026	
UCCUCCUACGGCUUGCAUAGUAUUUAGUUA	0.298 ± 0.018	0.0137 ± 0.004	0.0667 ± 0.017
UCCUGGUACAGCUUCCAUUGUAUUUAGUUA	0.113 ± 0.039	0.00415 ± 0.0035	
UCCUCCUUGAGCUUGCAUAGUAUUUAGUUA	0.216 ± 0.018	0.0051 ± 0.0021	0.0223 ± 0.0062
UCCUGCUACAGCUUGCUUAGUAUUUAGUAA	0.119 ± 0.015	0.00316 ± 0.0023	0.00437 ± 0.0017
UCCUGGAUGUGGUUGCAAAGUAUUUAGUUA	0.0262 ± 0.0077	0.00983 ± 0.0026	
UCCUGGAUGUGCUUGCAAAGUAUUAAGUUA	0.0349 ± 0.0076	0.0052 ± 0.0026	
UCCUGGAUGUGCUUGCUAAGUAUUUAGUUA	0.0146 ± 0.0062	0.00546 ± 0.0023	
UCCUGGAUGUGCUUGCAAAGUAUUUACUUA	0.0114 ± 0.0052	0.00362 ± 0.0028	
UCCUGGUACAGCUUGCAUAGAUUUUAGUUA	0.0355 ± 0.0097	0.00346 ± 0.0029	
UCCUGGUACAGGAUGCAUAGUAUUUAGUAA	0.172 ± 0.021	0.00595 ± 0.002	0.00412 ± 0.002
UCCUCCUACAGCUUGCAAAGUAUUUAGUUA	0.167 ± 0.014	0.00717 ± 0.0022	0.0392 ± 0.012

— the supplement of paper PMC10338343
